± gives the standard deviation.
What was measured:
[1] = tested on: MILI (PIWIL2) piRISC loaded with L1MC piRNA (26 nt); assay: pre-steady-state target cleavage rate (min^-1); guide: L1MC piRNA 5'p-UAACUAAAUACUAUGCAAGCUGUAGG; higher = faster piRNA-guided slicing of the target;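 also: 1 nM active piRISC with 0.1 nM target library at 33 °C single turnover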
In short: (§1)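 The pre-steady-state cleavage rate was derived from a burst-and-steady-state fit of Cleave-'n-Seq data. For these assays, 1 nM active affinity-purified piRISC loaded with a single synthetic guide was mixed with […] a transcribed, DNA-blocked target RNA library in HEPES–potassium acetate buffer at 33 °C, with or without 500 nM GTSF1 partner protein, for 0–8 or 0–960 min. Sequencing counts of uncleaved targets were normalised to depth and to weakly complementary targets, and k3 was capped at 0.0001 min^-1 after three trials were pooled.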

[2] = tested on: EfPiwi piRISC loaded with L1MC piRNA (26 nt); assay: pre-steady-state target cleavage rate (min^-1); auxiliary factor: 500 nM Ephydatia muelleri Gtsf1; guide: L1MC piRNA 5'p-UAACUAAAUACUAUGCAAGCUGUAGG; MIWI and MILI are mouse PIWI proteins and EfPiwi is from a freshwater sponge; tags in brackets are library labels; higher = faster piRNA-guided slicing of the target
In short: as §1

[3] = auxiliary factor: 500 nM mouse GTSF1
[4] = auxiliary factor: none (no GTSF1)

Sequence | pre-steady-state target cleavage rate [1, 3] | pre-steady-state target cleavage rate [1, 4] | pre-steady-state target cleavage rate [2]
UCCUGGAUCAGCUUCGAUAGUAUUUAGUUA | 0.233 ± 0.018 | 0.0034 ± 0.0021 | 0.00503 ± 0.0041
UCCUGCUACAGCUUGCAAAGUAUUUAGUUA | 0.13 ± 0.012 | 0.00686 ± 0.0019 | 0.00608 ± 0.0019
UCCUCCUACAGCUUGCUUAGUAUUUACUUA | 0.179 ± 0.02 | 0.00341 ± 0.0022 | 0.00381 ± 0.003
UCCUCCUACAGCUCUGCAUAGUAUUUAGUUA | 0.276 ± 0.014 | 0.00692 ± 0.0018 | 0.0445 ± 0.014
UCCUCGUACAGCUUGCAUAGUAUUUAGUAA | 0.24 ± 0.014 | 0.00621 ± 0.0022 | 0.00794 ± 0.0029
UCCUGGAUGUGCUUGCAUAGUCUUUAGUUA | 0.0458 ± 0.011 | 0.00463 ± 0.0025 | 0.00922 ± 0.0036
UCCUGGUAAAGCUUGCAUAGUAUUUAGUUA | 0.183 ± 0.017 | 0.00996 ± 0.0023 | 0.00606 ± 0.002
UCCUCCUACACCUAGCAUAGUAUUUAGUUA | 0.205 ± 0.027 | 0.0056 ± 0.0018 | 0.00718 ± 0.0027
UCCUGGUACAGAUUGCAUAGUAUUUAGUUA | 0.257 ± 0.028 | 0.0104 ± 0.0044 | 0.0131 ± 0.0038
UCCUCCUACAGCUUGCAUAGUAUUUACUUA | 0.206 ± 0.039 | 0.00429 ± 0.0025 | 0.0042 ± 0.0034
UCCUGGAUCUGCUUGCAUAGUAUUAAGUUA | 0.204 ± 0.019 | 0.00478 ± 0.0026 | 0.00735 ± 0.0037
UCCUCGUACAGCUUGCUUAGUAUUUAGUUA | 0.286 ± 0.016 | 0.00785 ± 0.0024 | 0.0519 ± 0.012
UCCUGGUACAGCUUGCAUAGUAUUUAGUUA [g2:g24:cont:t1A] | 0.277 ± 0.018 | 0.0215 ± 0.0056 | 0.0865 ± 0.024
UCCUGGAUGAGCAAGCAUAGUAUUUAGUUA | 0.12 ± 0.014 | 0.00601 ± 0.0021 | 0.0118 ± 0.0048
UCCUGGAUGAGCUUGUAUAGUAUUUAGUUA | 0.181 ± 0.015 | 0.0088 ± 0.0033 | 0.0538 ± 0.014
UCCUGCUAGAGCUUGCAUAGUAUUUAGUUA | 0.198 ± 0.017 | 0.00605 ± 0.0021 | 0.00838 ± 0.0023
UCCUCCUACAGCAUGCUUAGUAUUUAGUUA | 0.206 ± 0.015 | 0.00645 ± 0.0024 | 0.0116 ± 0.0032
UCCUCCUAGAGCUUGCAUUGUAUUUAGUUA | 0.213 ± 0.012 | 0.00709 ± 0.0021 | 0.018 ± 0.0048
UCCUGCUACAGCUUGCAUAGUAUUAGUUA | 0.222 ± 0.026 | 0.0027 ± 0.0027 | 0.00404 ± 0.0022
UCCUGGUACAGCUAGCAUAGUAAUUAGUUA | 0.236 ± 0.041 | 0.00483 ± 0.0027 | 0.00407 ± 0.0023
UCCUCCUACAGCUUGCAAAGUAUUUACUUA | 0.0765 ± 0.013 | 0.0033 ± 0.0019 | 0.00282 ± 0.0024
UCCUGGUAGAGCUUGCUUAGUAUUUAGUUA | 0.226 ± 0.012 | 0.00793 ± 0.0029 | 0.00885 ± 0.0045
UCCUCCUACGAGCUUGCAUAGUAUUUAGUUA | 0.163 ± 0.018 | 0.00585 ± 0.0022 | 0.0144 ± 0.0051
UCCUGGAACAGCAUGCAUAGUUUUUAGUUA | 0.0418 ± 0.011 | 0.00553 ± 0.0023 | 0.00387 ± 0.0016
UCCUGGAUGUCUUUGCAUAGUAUUUAGUUA | 0.119 ± 0.015 | 0.0125 ± 0.0027 | 0.00871 ± 0.0039

Sequence | pre-steady-state target cleavage rate [1, 3] | pre-steady-state target cleavage rate [1, 4] | pre-steady-state target cleavage rate [2]
UCCUCCUAGAGCUUGCAAAGUAUUUAGUUA | 0.14 ± 0.0099 | 0.00516 ± 0.002 | 0.0214 ± 0.006
UCCUGGUACAGCUUGCUUAGUAUAUAGUUA | 0.197 ± 0.045 | 0.00855 ± 0.0026 | 0.0737 ± 0.025
UCCUGGAUGAGCUUGCAUAGUAUUUGGUUA | 0.203 ± 0.025 | 0.00663 ± 0.0031 | 0.00713 ± 0.002
UCCUGGUACAGCUUGCAUAGUAUAAUGUUA | 0.175 ± 0.036 | 0.00565 ± 0.0032 | 0.00312 ± 0.0026
UCCUGGUACAGCAUGCAUAGUAUUAAGUUA | 0.292 ± 0.06 | 0.0046 ± 0.003 | 0.00442 ± 0.002
UCCUGGAUCAGCUACCAUAGUAUUUAGUUA | 0.145 ± 0.014 | 0.00343 ± 0.0016 | 0.00516 ± 0.0032
UCCUGGUACAGCUUGCAUAGUAUCUUAGUUA | 0.188 ± 0.031 | 0.00861 ± 0.0033 | 0.00588 ± 0.0027
UCCUCCUACAGCUUGCAGAGUAUUUAGUUA | 0.218 ± 0.021 | 0.00823 ± 0.0022 | 0.0095 ± 0.0025
UCCUGGAUGAGCUUGCAUACUAUUUAGUUA | 0.0499 ± 0.0093 | 0.00321 ± 0.0018 | 0.00682 ± 0.0019
UCCUGGCACAGCUUGCAUAGUAUUUAGUUA | 0.289 ± 0.053 | 0.0117 ± 0.0049 | 0.0252 ± 0.0092
UCCUGGUACAGCUUGCAUAGUAUUUUAGUUA | 0.183 ± 0.021 | 0.0144 ± 0.0062 | 0.00849 ± 0.0042
UCCUGGAUCUGCUUGCAUUGUAUUUAGUUA | 0.159 ± 0.015 | 0.00477 ± 0.0023 | 0.00657 ± 0.003
UCCUGGAACAGGUUGCAUAGAAUUUAGUUA | 0.0524 ± 0.011 | 0.0038 ± 0.002 | 0.00258 ± 0.0014
UCCUGGUACAGCUUGGAUAGUAAUUAGUUA | 0.226 ± 0.057 | 0.00415 ± 0.0029 | 0.00316 ± 0.0025
UCCUCCUACAGCUUGCAAGUAUUUAGUUA | 0.155 ± 0.017 | 0.00449 ± 0.0021 | 0.00641 ± 0.0026
UCCUGGAACAGCUUGCAUAGUAUUUAGUGA | 0.229 ± 0.027 | 0.00433 ± 0.0025 | 0.00437 ± 0.002
UCCUGCUUGUGCUUGCAUAGUAUUUAGUUA | 0.13 ± 0.017 | 0.00616 ± 0.0025 | 0.00618 ± 0.0027
UCCUGGAACAGCUUGCAAAGUAUUAAGUUA | 0.0867 ± 0.015 | 0.00516 ± 0.0022 | 0.00406 ± 0.003
UCCUGCUACAGCUUGCAUAGUAGUUAGUUA | 0.127 ± 0.03 | 0.00253 ± 0.0025 | 0.00461 ± 0.0015
UCCUGGAACACCUUGCAUUGUAUUUAGUUA | 0.14 ± 0.018 | 0.00474 ± 0.0027 | 0.00411 ± 0.0026
UCCUCCUAGACCUUGCAUAGUAUUUAGUUA | 0.237 ± 0.024 | 0.00751 ± 0.0025 | 0.141 ± 0.041
UCCUGGUAGAGCUUGCAUAGUAUUAAGUUA | 0.207 ± 0.034 | 0.00672 ± 0.0026 | 0.00385 ± 0.0022
UCCUGGAUGAUGCUUGCAUAGUAUUUAGUUA | 0.228 ± 0.023 | 0.00923 ± 0.0034 | 0.0738 ± 0.022
UCCUGGAUCAGCUUGUCAUAGUAUUUAGUUA | 0.21 ± 0.019 | 0.00334 ± 0.0027 | 0.0196 ± 0.0046
UCCUGGAUGUGCCUGCAUAGUAUUUAGUUA | 0.0999 ± 0.015 | 0.00951 ± 0.003 | 0.00933 ± 0.0036
